Of roughly 8,800 targets only a part is listed; those with a hit were picked by preference. About 0.5% of all pairs of compound and target were hits.
Legend:
Assay in all cases: log2 fold change, soluble protein after heating vs DMSO (PISA); higher = thermal stabilisation; K562 lysate, 10 uM; active = over 0.2 and 3.5 SD of the protein, either way, in both replicates (recomputed)
[1] = compound: Cc1cn(-c2cc(NC(=O)c3ccc(C)c(Nc4nccc(-c5cccnc5)n4)c3)cc(C(F)(F)F)c2)cn1 [nilotinib]
How it was run: (§1)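 K562 pellets were dounce-homogenised in PBS pH 7.4 containing 1 mM MgCl2, and the crude extract, at 1 mg/mL protein, was exposed to 10 μM compound for 30 min. Aliquots were heated for 3 min across 48°C-58°C, pooled, brought to 0.5% NP-40 at 4°C and spun at 21,000xg for 90 min, with the supernatant taken as soluble protein. TMTpro 16plex LC-MS/MS with equalised channel sums quantified that protein. Values are log-two fold changes in thermal stability relative to solvent controls, taken from duplicates.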

[2] = compound: Cc1nc(Nc2n[nH]c3c2CN(C(=O)N[C@H](CN(C)C)c2ccccc2)C3(C)C)c2sccc2n1
How it was run: as §1

[3] = compound: Cc1nc(Nc2ncc(C(=O)Nc3c(C)cccc3Cl)s2)cc(N2CCN(CCO)CC2)n1 [dasatinib]
How it was run: as §1

[4] = compound: Cc1ncc(-c2ccnc(Nc3ccc(S(C)(=O)=O)cc3)n2)n1C(C)C
How it was run: as §1

[5] = compound: Cn1cc(-c2ccc3c(c2)CCN3C(=O)Cc2cccc(C(F)(F)F)c2)c2c(N)ncnc21
How it was run: as §1

[6] = compound: Cn1cc(CNCC2CCN(c3ncc(C(=O)NO)cn3)CC2)c2ccccc21 [quisinostat]
How it was run: as §1

[7] = compound: Cn1cncc1[C@@](N)(c1ccc(Cl)cc1)c1ccc2c(c1)c(-c1cccc(Cl)c1)cc(=O)n2C [tipifarnib]
How it was run: as §1

[8] = compound: NC(=O)Nc1cc(-c2cccc(F)c2)sc1C(=O)N[C@H]1CCCNC1
How it was run: as §1

[9] = compound: NC(=O)c1cnc(N[C@@H]2CCCC[C@@H]2N)nc1Nc1cccc(-n2nccn2)c1
How it was run: as §1

[10] = compound: NC1(c2ccc(-c3nc4ccn5c(=O)[nH]nc5c4cc3-c3ccccc3)cc2)CCC1
How it was run: as §1

[11] = compound: NCC(=O)Nc1ccc(-n2nc(C(F)(F)F)cc2-c2ccc3c(ccc4ccccc43)c2)cc1
How it was run: as §1

[12] = compound: O=C(CCCCCCC(=O)Nc1ccccc1)NO [vorinostat]
How it was run: as §1

[13] = compound: O=C(O)c1ccc2c(c1)nc(Nc1cccc(Cl)c1)c1ccncc12 [silmitasertib]
How it was run: as §1

[14] = compound: O=C1NC(=O)C(c2cnc3ccccn23)=C1c1cn2c3c(cc(F)cc13)CN(C(=O)N1CCCCC1)CC2
How it was run: as §1

[15] = compound: c1cn2cc(-c3ccc4cn[nH]c4c3)nc(Nc3ccc(N4CCOCC4)cc3)c2n1 [entospletinib]
How it was run: as §1

Measured: log2 fold change

BCAR1 isoform 6 (UniProt P56945)
inactive: [1] -0.021 | [2] -0.015 | [3] 0.001 | [4] -0.068 | [5] 0.018 | [6] 0.021 | [7] -0.006 | [8] 0.016 | [9] -0.009 | [10] 0.008 | [11] 0.056 | [12] -0.032 | [13] 0.002 | [14] -0.004 | [15] -0.083

CDKN1C (UniProt P49918)
inactive: [1] -0.054 | [2] -0.035 | [3] 0.083 | [4] 0.094 | [5] 0.055 | [6] 0.091 | [7] 0.037 | [8] -0.091 | [9] -0.101 | [10] 0.04 | [11] 0.124 | [12] 0.058 | [13] -0.029 | [14] 0.134 | [15] 0.048

CCDC22 (UniProt O60826)
Sequence of UniProt O60826 (O60826 whole entry, looked up): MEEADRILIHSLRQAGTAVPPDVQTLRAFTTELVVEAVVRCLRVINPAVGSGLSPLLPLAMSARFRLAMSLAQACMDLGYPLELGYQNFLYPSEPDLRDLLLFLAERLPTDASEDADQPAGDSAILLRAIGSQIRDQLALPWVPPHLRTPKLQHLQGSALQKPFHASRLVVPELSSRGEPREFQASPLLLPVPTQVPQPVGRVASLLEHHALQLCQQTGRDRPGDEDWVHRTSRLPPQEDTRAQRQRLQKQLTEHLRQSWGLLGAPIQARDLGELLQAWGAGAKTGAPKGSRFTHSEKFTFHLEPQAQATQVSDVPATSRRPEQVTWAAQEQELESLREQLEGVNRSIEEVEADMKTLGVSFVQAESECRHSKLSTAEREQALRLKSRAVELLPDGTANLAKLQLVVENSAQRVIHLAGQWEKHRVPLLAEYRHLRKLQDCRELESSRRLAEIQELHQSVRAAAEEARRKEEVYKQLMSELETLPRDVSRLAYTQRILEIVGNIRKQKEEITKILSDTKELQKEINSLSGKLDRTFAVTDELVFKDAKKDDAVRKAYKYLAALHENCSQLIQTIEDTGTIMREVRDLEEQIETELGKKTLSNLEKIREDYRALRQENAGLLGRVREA
active: [12] -0.222
inactive: [1] 0.007 | [2] -0.018 | [3] -0.055 | [4] -0.005 | [5] -0.006 | [6] -0.006 | [7] 0.012 | [8] 0.041 | [9] 0.025 | [10] -0.017 | [11] 0.056 | [13] 0.022 | [14] 0.014 | [15] -0.021

CAD (UniProt P27708)
inactive: [1] 0.004 | [2] 0.013 | [3] -0.094 | [4] -0.001 | [5] 0.038 | [6] -0.02 | [7] -0.005 | [8] 0.023 | [9] -0.006 | [10] 0.004 | [11] 0.012 | [12] -0.067 | [13] 0.026 | [14] 0.008 | [15] 0

ATRIP (UniProt Q8WXE1)
Sequence of UniProt Q8WXE1 (Q8WXE1 whole entry, looked up): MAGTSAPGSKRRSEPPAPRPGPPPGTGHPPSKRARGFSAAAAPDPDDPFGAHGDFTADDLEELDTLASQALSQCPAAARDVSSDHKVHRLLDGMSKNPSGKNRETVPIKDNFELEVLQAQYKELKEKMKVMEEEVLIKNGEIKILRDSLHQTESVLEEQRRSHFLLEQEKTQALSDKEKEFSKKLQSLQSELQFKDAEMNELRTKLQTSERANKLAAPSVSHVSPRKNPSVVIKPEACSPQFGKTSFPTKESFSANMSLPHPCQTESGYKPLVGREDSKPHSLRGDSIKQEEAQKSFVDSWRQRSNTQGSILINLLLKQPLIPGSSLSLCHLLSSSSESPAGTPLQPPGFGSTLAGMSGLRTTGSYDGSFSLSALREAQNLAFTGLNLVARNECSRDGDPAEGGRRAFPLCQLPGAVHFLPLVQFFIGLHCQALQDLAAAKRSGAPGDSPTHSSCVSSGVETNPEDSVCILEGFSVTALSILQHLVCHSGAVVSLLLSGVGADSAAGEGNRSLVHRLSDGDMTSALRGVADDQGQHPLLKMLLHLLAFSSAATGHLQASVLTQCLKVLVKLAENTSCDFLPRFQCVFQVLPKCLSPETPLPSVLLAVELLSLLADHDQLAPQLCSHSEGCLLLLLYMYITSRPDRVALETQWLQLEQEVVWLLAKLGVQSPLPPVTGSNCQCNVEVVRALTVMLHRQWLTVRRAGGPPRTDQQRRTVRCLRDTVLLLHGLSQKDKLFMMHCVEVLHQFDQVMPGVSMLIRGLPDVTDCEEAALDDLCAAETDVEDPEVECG
inactive: [1] -0.014 | [2] -0.028 | [3] -0.059 | [4] 0.071 | [5] 0.045 | [6] -0.03 | [7] -0.049 | [8] -0.007 | [9] 0.01 | [10] 0.032 | [11] -0.088 | [12] -0.28 | [13] 0.229 | [14] 0.039 | [15] -0.009

CARD9 (UniProt Q9H257)
active: [12] -0.217
inactive: [1] 0.047 | [2] -0.037 | [3] -0.017 | [4] 0.028 | [5] 0 | [6] -0.032 | [7] -0.035 | [8] 0.005 | [9] 0.034 | [10] -0.007 | [11] 0.008 | [13] 0.011 | [14] 0.014 | [15] -0.038

BCKDHB (UniProt P21953)
Sequence of UniProt P21953 (P21953 whole entry, looked up): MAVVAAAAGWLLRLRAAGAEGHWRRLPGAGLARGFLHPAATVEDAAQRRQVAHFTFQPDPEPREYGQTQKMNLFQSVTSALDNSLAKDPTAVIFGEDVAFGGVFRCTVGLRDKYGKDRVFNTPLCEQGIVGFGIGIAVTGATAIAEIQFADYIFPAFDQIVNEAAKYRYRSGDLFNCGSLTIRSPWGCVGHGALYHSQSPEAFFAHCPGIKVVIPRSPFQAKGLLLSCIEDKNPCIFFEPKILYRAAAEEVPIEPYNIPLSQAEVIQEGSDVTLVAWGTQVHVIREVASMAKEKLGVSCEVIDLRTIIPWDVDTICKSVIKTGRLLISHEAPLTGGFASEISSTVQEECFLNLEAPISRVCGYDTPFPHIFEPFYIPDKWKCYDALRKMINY
active: [12] -0.275
inactive: [1] 0.068 | [2] 0.007 | [3] 0.062 | [4] 0.084 | [5] 0.039 | [6] 0.031 | [7] -0.069 | [8] -0.005 | [9] 0.007 | [10] -0.039 | [11] 0.055 | [13] 0.076 | [14] 0.072 | [15] -0.123

BPHL (UniProt Q86WA6)
inactive: [1] -0.049 | [2] 0.084 | [3] 0.008 | [4] -0.043 | [5] 0.055 | [6] -0.02 | [7] 0.01 | [8] -0.03 | [9] 0.016 | [10] 0.022 | [11] -0.093 | [12] 0.143 | [13] 0.049 | [14] -0.006 | [15] 0.028

CELF2 isoform 3 (UniProt O95319)
Sequence of UniProt O95319 (O95319 whole entry, looked up): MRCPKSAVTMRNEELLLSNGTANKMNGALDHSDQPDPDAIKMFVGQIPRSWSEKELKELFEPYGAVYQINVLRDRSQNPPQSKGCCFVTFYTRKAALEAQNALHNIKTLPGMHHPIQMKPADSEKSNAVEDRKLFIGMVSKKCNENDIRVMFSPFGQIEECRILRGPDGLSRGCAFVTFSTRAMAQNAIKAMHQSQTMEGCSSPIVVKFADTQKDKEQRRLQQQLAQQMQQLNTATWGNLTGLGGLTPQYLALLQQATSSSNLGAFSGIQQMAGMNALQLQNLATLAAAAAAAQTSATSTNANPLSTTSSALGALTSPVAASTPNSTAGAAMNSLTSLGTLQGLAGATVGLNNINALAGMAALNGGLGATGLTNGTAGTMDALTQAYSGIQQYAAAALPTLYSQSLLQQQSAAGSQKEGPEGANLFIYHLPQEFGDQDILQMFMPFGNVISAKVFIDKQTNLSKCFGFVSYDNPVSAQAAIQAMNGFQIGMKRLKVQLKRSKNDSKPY
inactive: [1] 0.054 | [2] 0.038 | [3] -0.015 | [4] -0.028 | [5] -0.043 | [6] 0.036 | [7] -0.129 | [8] -0.037 | [9] -0.021 | [10] 0.068 | [11] 0.036 | [12] -0.028 | [13] -0.012 | [14] -0.041 | [15] 0.033

ATP6V1B1 (UniProt P15313)
Sequence of UniProt P15313 (P15313 whole entry, looked up): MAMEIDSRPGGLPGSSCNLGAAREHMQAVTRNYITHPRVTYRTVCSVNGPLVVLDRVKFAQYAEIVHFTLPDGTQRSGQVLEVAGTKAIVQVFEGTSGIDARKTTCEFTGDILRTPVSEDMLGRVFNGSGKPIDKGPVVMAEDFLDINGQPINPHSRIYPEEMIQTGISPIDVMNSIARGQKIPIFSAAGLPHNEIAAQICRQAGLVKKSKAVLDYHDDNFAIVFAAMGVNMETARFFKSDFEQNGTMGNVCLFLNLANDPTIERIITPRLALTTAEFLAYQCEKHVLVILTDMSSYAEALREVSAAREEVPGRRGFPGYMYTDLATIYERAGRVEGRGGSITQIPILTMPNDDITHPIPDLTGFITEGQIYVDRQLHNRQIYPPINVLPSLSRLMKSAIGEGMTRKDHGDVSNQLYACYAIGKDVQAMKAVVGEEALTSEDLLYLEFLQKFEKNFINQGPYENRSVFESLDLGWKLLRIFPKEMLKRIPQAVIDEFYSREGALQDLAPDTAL
inactive: [1] -0.024 | [2] 0.029 | [3] 0.034 | [4] -0.045 | [5] -0.021 | [6] -0.029 | [7] -0.036 | [8] 0.01 | [9] 0.019 | [10] 0.008 | [11] -0.005 | [12] 0.083 | [13] -0.013 | [14] -0.006 | [15] 0.014

C19orf54 (UniProt Q5BKX5)
Sequence of UniProt Q5BKX5 (Q5BKX5 whole entry, looked up): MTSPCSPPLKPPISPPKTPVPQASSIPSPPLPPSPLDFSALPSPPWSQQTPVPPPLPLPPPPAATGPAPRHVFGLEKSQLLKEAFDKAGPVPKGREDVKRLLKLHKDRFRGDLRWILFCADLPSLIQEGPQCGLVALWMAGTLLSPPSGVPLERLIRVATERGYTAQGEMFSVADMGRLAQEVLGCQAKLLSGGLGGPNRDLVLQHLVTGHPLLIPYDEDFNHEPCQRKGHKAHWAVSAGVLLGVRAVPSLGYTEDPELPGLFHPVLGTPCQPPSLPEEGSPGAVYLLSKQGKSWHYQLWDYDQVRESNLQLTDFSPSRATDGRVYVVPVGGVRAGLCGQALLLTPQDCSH
inactive: [1] 0.012 | [2] -0.006 | [3] -0.037 | [4] -0.016 | [5] 0.006 | [6] 0.006 | [7] -0.007 | [8] 0.098 | [9] 0.016 | [10] 0.003 | [11] -0.052 | [13] -0.004 | [14] -0.006 | [15] 0.009
active: [12] -0.381

ATP5PF isoform 2 (UniProt P18859)
inactive: [1] 0.059 | [2] 0.046 | [3] 0.026 | [4] 0.164 | [5] -0.013 | [6] 0.11 | [7] 0.066 | [8] -0.058 | [9] -0.029 | [10] -0.051 | [11] -0.002 | [12] 0.206 | [13] -0.116 | [14] 0.053 | [15] -0.003

ATP9B (UniProt O43861)
inactive: [1] 0.05 | [2] 0.164 | [3] -0.04 | [4] -0.069 | [5] -0.049 | [6] 0.009 | [7] -0.08 | [8] -0.021 | [9] 0.107 | [10] 0.064 | [11] 0.013 | [12] 0.012 | [13] 0.005 | [14] -0.045 | [15] 0

CEP120 (UniProt Q8N960)
Sequence of UniProt Q8N960 (Q8N960 whole entry, looked up): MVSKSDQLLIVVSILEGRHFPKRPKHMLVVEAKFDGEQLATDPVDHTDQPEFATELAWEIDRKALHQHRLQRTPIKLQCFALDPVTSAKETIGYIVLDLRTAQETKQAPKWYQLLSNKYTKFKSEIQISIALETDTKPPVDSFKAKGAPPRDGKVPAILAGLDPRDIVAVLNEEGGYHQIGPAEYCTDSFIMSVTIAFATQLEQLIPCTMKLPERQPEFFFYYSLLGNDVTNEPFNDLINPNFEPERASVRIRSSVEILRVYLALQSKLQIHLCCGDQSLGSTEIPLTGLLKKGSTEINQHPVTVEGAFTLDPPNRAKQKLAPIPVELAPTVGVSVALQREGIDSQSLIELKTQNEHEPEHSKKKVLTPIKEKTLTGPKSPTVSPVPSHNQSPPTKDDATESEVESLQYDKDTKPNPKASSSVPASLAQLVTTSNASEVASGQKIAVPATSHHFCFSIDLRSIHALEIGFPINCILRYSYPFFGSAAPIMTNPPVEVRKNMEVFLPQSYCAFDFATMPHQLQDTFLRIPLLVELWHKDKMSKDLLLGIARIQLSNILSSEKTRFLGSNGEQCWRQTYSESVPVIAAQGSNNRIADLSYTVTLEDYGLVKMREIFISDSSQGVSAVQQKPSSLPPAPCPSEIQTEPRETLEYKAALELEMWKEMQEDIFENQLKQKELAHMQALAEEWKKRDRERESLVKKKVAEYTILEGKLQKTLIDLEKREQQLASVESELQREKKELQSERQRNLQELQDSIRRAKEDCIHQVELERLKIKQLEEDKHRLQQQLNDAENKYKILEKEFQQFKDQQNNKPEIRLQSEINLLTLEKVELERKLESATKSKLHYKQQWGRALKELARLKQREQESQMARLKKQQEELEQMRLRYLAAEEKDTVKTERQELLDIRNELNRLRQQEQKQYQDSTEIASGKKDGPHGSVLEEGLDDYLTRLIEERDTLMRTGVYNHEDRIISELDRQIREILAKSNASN
active: [1] 0.524
inactive: [2] -0.186 | [3] 0 | [4] -0.251 | [5] -0.001 | [6] -0.067 | [7] 0.16 | [8] 0.013 | [9] 0.024 | [10] -0.151 | [11] 0.261 | [12] 0.042 | [13] -0.075 | [14] 0.135 | [15] -0.13

CBX1 (UniProt P83916)
inactive: [1] 0.006 | [2] -0.003 | [3] 0.017 | [4] 0 | [5] -0.027 | [6] -0.004 | [7] -0.008 | [8] -0.004 | [9] 0.062 | [10] 0.012 | [11] 0.029 | [12] 0.092 | [13] -0.046 | [14] -0.01 | [15] -0.018

CDK8 (UniProt P49336)
inactive: [1] -0.025 | [2] -0.037 | [3] -0.054 | [4] 0.119 | [5] -0.032 | [6] -0.05 | [7] -0.209 | [8] 0.018 | [9] -0.006 | [10] -0.033 | [11] -0.008 | [12] -0.057 | [13] 0.226 | [14] -0.053

ATP6V0A2 (UniProt Q9Y487)
inactive: [1] 0.034 | [2] -0.008 | [3] -0.028 | [4] 0.027 | [5] 0.003 | [6] -0.065 | [7] -0.033 | [8] -0.011 | [9] 0.001 | [10] -0.001 | [11] -0.033 | [12] 0.127 | [13] -0.016 | [14] -0.021 | [15] 0.012

CDK16 isoform 2 (UniProt Q00536)
Sequence of UniProt Q00536 (Q00536 whole entry, looked up): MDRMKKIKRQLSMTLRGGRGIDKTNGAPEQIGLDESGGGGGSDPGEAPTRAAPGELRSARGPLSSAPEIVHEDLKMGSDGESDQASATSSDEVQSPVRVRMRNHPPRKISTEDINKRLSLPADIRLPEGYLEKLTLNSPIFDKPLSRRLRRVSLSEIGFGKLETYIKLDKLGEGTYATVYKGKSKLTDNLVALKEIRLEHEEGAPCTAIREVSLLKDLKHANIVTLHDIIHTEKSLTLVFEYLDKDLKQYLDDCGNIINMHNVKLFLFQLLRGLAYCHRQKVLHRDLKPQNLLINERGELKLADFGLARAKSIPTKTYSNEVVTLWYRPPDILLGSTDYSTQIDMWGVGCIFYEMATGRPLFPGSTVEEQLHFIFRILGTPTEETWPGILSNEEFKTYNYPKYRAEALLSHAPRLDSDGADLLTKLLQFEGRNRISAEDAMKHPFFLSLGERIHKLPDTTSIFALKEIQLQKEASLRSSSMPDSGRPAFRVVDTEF
active: [4] 0.433 | [13] 0.446 | [14] 0.603
inactive: [1] 0.043 | [2] 0.412 | [3] 0.033 | [5] -0.033 | [6] -0.044 | [7] -0.01 | [8] -0.016 | [9] 0.081 | [10] -0.124 | [11] 0.006 | [12] 0.055 | [15] -0.05

CDC123 (UniProt O75794)
inactive: [1] 0.026 | [2] -0.011 | [3] -0.006 | [4] -0.104 | [5] 0.033 | [6] 0.008 | [7] -0.008 | [8] 0.022 | [9] -0.009 | [10] 0.017 | [11] -0.064 | [12] -0.019 | [13] 0.015 | [14] -0.032 | [15] 0.043

C3orf33 (UniProt Q6P1S2)
Sequence of UniProt Q6P1S2 (Q6P1S2 whole entry, looked up): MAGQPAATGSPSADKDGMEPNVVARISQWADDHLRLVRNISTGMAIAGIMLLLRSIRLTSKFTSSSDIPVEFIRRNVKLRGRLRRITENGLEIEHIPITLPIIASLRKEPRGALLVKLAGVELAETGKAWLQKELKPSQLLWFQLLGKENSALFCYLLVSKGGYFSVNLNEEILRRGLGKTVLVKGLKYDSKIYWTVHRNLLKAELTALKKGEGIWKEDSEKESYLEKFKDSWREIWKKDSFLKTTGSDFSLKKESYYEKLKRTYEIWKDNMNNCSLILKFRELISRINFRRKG
inactive: [1] -0.105 | [2] -0.15 | [3] -0.013 | [4] 0.009 | [5] -0.072 | [6] -0.14 | [7] 0.007 | [8] 0.274 | [9] 0.094 | [10] 0.123 | [11] -0.085 | [12] -0.118 | [13] -0.137 | [14] 0.023

CCNYL1 (UniProt Q8N7R7)
active: [12] -0.674
inactive: [1] -0.001 | [2] -0.033 | [3] 0.034 | [4] 0.043 | [5] -0.003 | [6] -0.078 | [7] -0.08 | [8] 0.008 | [9] 0.075 | [10] -0.006 | [11] -0.013 | [13] 0.079 | [14] 0.019 | [15] -0.005

From the supplement of paper PMC10849652
